Drawing on PubChem BioAssay (EPA / NIEHS), this text covers outcome and AC50 for four compounds.

Holding throughout (details): mRNA level, 48 h; actives raise or lower the signal
Read-out in test [1]: Pro-epidermal growth factor (Homo sapiens) (UniProt P01133)
Kind of test: LTEA_HepaRG_EGF: Life Technologies and Expression Analysis (LTEA) Assay for Epidermal growth factor (EGF) using HepaRG (AID 2283489). Summed up: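 HepaRG cells (~100,000/well, 48 h pre-culture) exposed in duplicate for 48 h in serum-free induction medium to 8 half-log concentrations up to 100 uM in 0.5% DMSO. EGF mRNA by qRT-PCR, normalized to ACTB/GAPDH/POLR2A; bidirectional fit versus DMSO.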

Read-out in test [2]: Ezrin (EZR), EZR (gene 7430)
Put plainly: LTEA_HepaRG_EZR: Life Technologies and Expression Analysis (LTEA) Assay for Ezrin (EZR) using HepaRG (AID 2283491). Summed up:
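EZR transcript levels came from Fluidigm qRT-PCR and were normalized to three housekeeping genes after 48 h chemical exposure of HepaRG cells. Dosing used an 8-point half-log series with a 100 uM top concentration in 0.5% DMSO, tested in duplicate; both directions were fitted versus vehicle.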

Read-out in test [3]: Cytochrome P450 3A7 (Homo sapiens) (UniProt P24462)
Kind of test: LTEA_HepaRG_CYP3A7: Life Technologies and Expression Analysis (LTEA) Assay for CYP3A7 using HepaRG (AID 2283492). The procedure, abridged:
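Differentiated HepaRG cells in serum-free induction medium exposed 48 h in duplicate to 8-point half-log series from 100 uM top in 0.5% DMSO. CYP3A7 mRNA by qRT-PCR, normalized to ACTB/GAPDH/POLR2A, bidirectional fit versus DMSO.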

Read-out in a further test: CYP3A5 (gene 1577)
Kind of test: LTEA_HepaRG_CYP3A5: Life Technologies and Expression Analysis (LTEA) Assay for CYP3A5 using HepaRG (AID 2283493). Summed up:
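Human HepaRG hepatic cells receive 48 h chemical treatment at eight concentrations (half-log steps from 100 uM) in 0.5% DMSO. Expression of CYP3A5 is quantified by Fluidigm qRT-PCR and normalized to three reference genes.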

Read-out in test [4]: Fatty Acid-Binding Protein 1 (FABP1), FABP1 (gene 2168)
Put plainly: LTEA_HepaRG_FABP1: Life Technologies and Expression Analysis (LTEA) Assay for Fatty Acid-Binding Protein 1 (FABP1) using HepaRG (AID 2283494). Summed up: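 qRT-PCR readout of FABP1 transcript (normalized to three housekeeping genes) after 48 h chemical exposure of HepaRG cells; eight concentrations, half-log steps, max 100 uM, 0.5% DMSO vehicle; gain or loss fitted relative to DMSO baseline.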

Read-out in test [5]: Cytochrome P450 4A22 (Homo sapiens) (UniProt Q5TCH4)
Kind of test: LTEA_HepaRG_CYP4A22: Life Technologies and Expression Analysis (LTEA) Assay for Cytochrome P450 4A22 (CYP4A22) using HepaRG (AID 2283495). The procedure, abridged:
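Differentiated HepaRG cells in serum-free induction medium exposed 48 h in duplicate to eight half-log concentrations up to 100 uM in 0.5% DMSO. CYP4A22 mRNA quantified by TaqMan qRT-PCR, normalized to ACTB, GAPDH and POLR2A; bidirectional fit versus DMSO.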

Read-out in test [6]: Cytochrome P450 7A1 (Homo sapiens) (UniProt P22680)
Put plainly: LTEA_HepaRG_CYP7A1: Life Technologies and Expression Analysis (LTEA) Assay for Cytochrome P450 7A1 (CYP7A1) using HepaRG (AID 2283496). The procedure, abridged: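 HepaRG, 48 h exposure, 8-pt half-log series from 100 uM, 0.5% DMSO vehicle, duplicates. Readout: TaqMan qRT-PCR mRNA vs three housekeeping genes; bidirectional curve fit against DMSO baseline.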

Read-out in test [7]: Glutathione S-Transferase (GSTA2), GSTA2 (gene 2939)
Put plainly: LTEA_HepaRG_GSTA2: Life Technologies and Expression Analysis (LTEA) Assay for Glutathione S-Transferase (GSTA2) using HepaRG (AID 2283497). The procedure, abridged: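 qRT-PCR readout of GSTA2 transcript, normalized to three housekeeping genes, fitted bidirectionally against 0.5% DMSO baseline. Differentiated HepaRG cells received compound for 48 h at 8 concentrations (top 100 uM, half-log steps).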

Read-out in test [8]: Glutamate-cysteine ligase catalytic (GCLC), GCLC (gene 2729)
Put plainly: LTEA_HepaRG_GCLC: Life Technologies and Expression Analysis (LTEA) Assay for Glutamate-cysteine ligase catalytic (GCLC) using HepaRG (AID 2283498). Summed up:
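HepaRG, 48 h exposure, 8-pt half-log series from 100 uM, 0.5% DMSO vehicle; TaqMan qRT-PCR for GCLC mRNA, housekeeping-normalized; bidirectional curve fit vs DMSO baseline.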

Read-out in test [9]: growth arrest and DNA damage 45 (GADD45G), GADD45G (gene 10912)
Put plainly: LTEA_HepaRG_GADD45G: Life Technologies and Expression Analysis (LTEA) Assay for growth arrest and DNA damage 45 (GADD45G) using HepaRG (AID 2283499). The procedure, abridged:
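Differentiated human HepaRG cells, 48 h post-plating, exposed 48 h in serum-free induction medium to 8 half-log concentrations (top 100 uM, 0.5% DMSO) in duplicate. GADD45G mRNA measured by Fluidigm TaqMan qRT-PCR, normalized to ACTB, GAPDH, POLR2A; bidirectional fit versus DMSO.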

Read-out in test [10]: Glutamate-cysteine ligase regulatory (GCLM), GCLM (gene 2730)
Put plainly: LTEA_HepaRG_GCLM: Life Technologies and Expression Analysis (LTEA) Assay for Glutamate-cysteine ligase regulatory (GCLM) using HepaRG (AID 2283500). Summed up:
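Endpoint is GCLM transcript level by qRT-PCR, normalized to three housekeeping genes, after 48 h chemical exposure of human HepaRG cells (0.5% DMSO vehicle, top 100 uM, half-log dilutions). Fitting was bidirectional relative to DMSO.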

Read-out in test [11]: Glutathione S-transferase M3 (GSTM3), GSTM3 (gene 2947)
Kind of test: LTEA_HepaRG_GSTM3: Life Technologies and Expression Analysis (LTEA) Assay for Glutathione S-transferase M3 (GSTM3) using HepaRG (AID 2283501). Summed up: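 Differentiated human HepaRG cells were exposed in duplicate for 48 h in serum-free induction medium, 8 points from 100 uM top in half-log steps, 0.5% DMSO. GSTM3 mRNA was measured by TaqMan qRT-PCR, normalized to ACTB, GAPDH and POLR2A; bidirectional fit versus DMSO.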

Read-out in test [12]: Heat shock 70 kDa protein 1 (HSPA1A), gene 3303
Put plainly: LTEA_HepaRG_HSPA1A: Life Technologies and Expression Analysis (LTEA) Assay for Heat shock 70 kDa protein 1 (HSPA1A) using HepaRG (AID 2283502). Summed up:
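Cells were plated and cultured for 48 h, then switched to serum-free induction medium. Chemicals were added at eight half-log concentrations up to 100 uM for 48 h. RNA was then isolated and HSPA1A measured by qRT-PCR with bidirectional curve fitting against DMSO.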

Read-out in test [13]: Hypoxia-inducible factor 1-alpha (Homo sapiens) (UniProt Q16665)
Kind of test: LTEA_HepaRG_HIF1A: Life Technologies and Expression Analysis (LTEA) Assay for Hypoxia-inducible factor 1 (HIF1A) Trancription factor using HepaRG (AID 2283503). Summed up: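 HIF1A transcript level read by qRT-PCR (ACTB, GAPDH, POLR2A normalization) after 48 h chemical exposure of HepaRG cultures. Eight half-log concentrations, top 100 uM, 0.5% DMSO vehicle, duplicates; bidirectional curve fit against DMSO baseline.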

Read-out in test [14]: 3-Hydroxy-3-Methylglutaryl-CoA Synthase 2 (HMGCS2), HMGCS2 (gene 3158)
Put plainly: LTEA_HepaRG_HMGCS2: Life Technologies and Expression Analysis (LTEA) Assay for 3-Hydroxy-3-Methylglutaryl-CoA Synthase 2 (HMGCS2) using HepaRG (AID 2283504). The procedure, abridged:
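Human HepaRG cells in serum-free induction medium were exposed in duplicate for 48 h to 8-point half-log series from 100 uM top in 0.5% DMSO. HMGCS2 mRNA measured by TaqMan qRT-PCR, normalised to ACTB, GAPDH, POLR2A; bidirectional fit versus DMSO.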

Read-out in a further test: HGF (gene 3082)
Kind of test: LTEA_HepaRG_HGF: Life Technologies and Expression Analysis (LTEA) Assay for Hepatocyte Growth Facto (HGF) using HepaRG (AID 2283505). The procedure, abridged:
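Differentiated HepaRG cells in serum-free induction medium exposed 48 h in duplicate, 8 half-log concentrations from 100 uM in 0.5% DMSO. HGF mRNA by qRT-PCR, normalised to ACTB, GAPDH, POLR2A; bidirectional fitting.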

Read-out in test [15]: Insulin Like Growth Factor 1 (IGF1), IGF1 (gene 3479)
Kind of test: LTEA_HepaRG_IGF1: Life Technologies and Expression Analysis (LTEA) Assay for Insulin Like Growth Factor 1 (IGF1) using HepaRG (AID 2283506). Summed up:
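Cells are thawed, plated and cultured 48 h, then exposed in duplicate to chemical (highest 100 uM, half-log steps, 0.5% DMSO) for another 48 h. Total RNA is analysed by Fluidigm qRT-PCR for IGF1 expression relative to vehicle.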

Read-out in test [16]: Insulin-like growth factor-binding protein 1 (IGFBP1), IGFBP1 (gene 3484)
Put plainly: LTEA_HepaRG_IGFBP1: Life Technologies and Expression Analysis (LTEA) Assay for Insulin-like growth factor-binding protein 1 (IGFBP1) using HepaRG (AID 2283508). The procedure, abridged: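 HepaRG cells, plated 48 h then switched to serum-free induction medium, exposed in duplicate for 48 h to 8-point half-log series from 100 uM in 0.5% DMSO. mRNA measured by qRT-PCR, normalized to ACTB/GAPDH/POLR2A; bidirectional fit versus DMSO.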

Read-out in test [17]: Early growth response protein 1 (EGR1) transcription factor, EGR1 (gene 1958)
Kind of test: LTEA_HepaRG_EGR1: Life Technologies and Expression Analysis (LTEA) Assay for Early growth response protein 1 (EGR1) transcription factor using HepaRG (AID 2283490). The procedure, abridged:
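HepaRG, 48 h exposure, 8-pt half-log series from 100 uM, 0.5% DMSO vehicle; EGR1 transcript by TaqMan qRT-PCR (Fluidigm array), housekeeping-normalized; bidirectional fit relative to DMSO baseline.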

Read-out in test [18]: Intercellular Adhesion Molecule 1 (ICAM1), ICAM1 (gene 3383)
Kind of test: LTEA_HepaRG_ICAM1: Life Technologies and Expression Analysis (LTEA) Assay for Intercellular Adhesion Molecule 1 (ICAM1) using HepaRG (AID 2283507). Summed up:
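Differentiated human HepaRG cells in serum-free induction medium exposed 48 h in duplicate to 8 half-log concentrations (top 100 uM, 0.5% DMSO). ICAM1 mRNA quantified by TaqMan qRT-PCR, normalized to ACTB, GAPDH and POLR2A; bidirectional fitting versus DMSO.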

Activity calls are given as the source filed them. Rule for the calls: active = hit-call score of the fitted dose curve at least 0.9, where 1 is the maximum; inactive = score below 0.9.

Sequence of Cytochrome P450 3A7 (Homo sapiens) (P24462 whole entry, looked up): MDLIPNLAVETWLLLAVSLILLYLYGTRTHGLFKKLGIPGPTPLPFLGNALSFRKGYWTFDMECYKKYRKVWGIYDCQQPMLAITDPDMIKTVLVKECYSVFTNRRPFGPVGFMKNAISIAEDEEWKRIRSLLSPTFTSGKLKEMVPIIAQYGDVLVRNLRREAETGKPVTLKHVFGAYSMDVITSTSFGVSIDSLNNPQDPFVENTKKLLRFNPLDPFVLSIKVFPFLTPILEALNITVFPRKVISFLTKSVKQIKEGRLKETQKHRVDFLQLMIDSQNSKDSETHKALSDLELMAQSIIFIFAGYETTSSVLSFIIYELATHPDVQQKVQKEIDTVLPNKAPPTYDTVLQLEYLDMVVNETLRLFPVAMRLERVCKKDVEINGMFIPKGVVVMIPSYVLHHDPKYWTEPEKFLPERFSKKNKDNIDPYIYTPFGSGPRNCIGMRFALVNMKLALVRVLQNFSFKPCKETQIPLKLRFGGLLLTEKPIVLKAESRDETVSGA
Sequence of Hypoxia-inducible factor 1-alpha (Homo sapiens) (Q16665 whole entry, looked up): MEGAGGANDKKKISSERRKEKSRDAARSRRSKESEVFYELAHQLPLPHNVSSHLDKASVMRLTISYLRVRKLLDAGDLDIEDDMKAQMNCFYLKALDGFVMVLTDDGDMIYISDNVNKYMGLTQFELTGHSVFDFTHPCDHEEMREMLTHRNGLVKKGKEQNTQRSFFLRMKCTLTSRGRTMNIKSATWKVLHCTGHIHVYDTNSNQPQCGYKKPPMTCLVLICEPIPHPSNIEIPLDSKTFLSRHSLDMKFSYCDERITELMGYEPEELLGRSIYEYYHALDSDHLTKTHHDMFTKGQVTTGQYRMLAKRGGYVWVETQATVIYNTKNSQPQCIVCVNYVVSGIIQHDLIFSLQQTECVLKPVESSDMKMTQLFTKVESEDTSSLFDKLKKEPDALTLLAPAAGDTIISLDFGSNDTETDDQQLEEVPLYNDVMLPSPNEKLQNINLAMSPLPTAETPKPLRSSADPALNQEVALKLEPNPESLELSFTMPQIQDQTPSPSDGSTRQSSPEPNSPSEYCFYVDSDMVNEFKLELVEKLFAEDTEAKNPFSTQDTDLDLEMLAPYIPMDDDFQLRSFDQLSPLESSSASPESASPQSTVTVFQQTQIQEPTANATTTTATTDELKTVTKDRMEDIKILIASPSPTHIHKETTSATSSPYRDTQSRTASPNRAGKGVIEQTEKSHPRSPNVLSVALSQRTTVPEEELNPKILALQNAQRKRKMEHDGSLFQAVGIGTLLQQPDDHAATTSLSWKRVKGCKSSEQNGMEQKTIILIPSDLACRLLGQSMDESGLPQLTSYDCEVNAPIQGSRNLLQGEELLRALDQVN

For the compound `CCCCCCC(=O)OCC`, the outcome (in test [1]; in test [2]; in test [3]; with CYP3A5 (gene 1577); in test [4]; in test [5]) was inactive. Further, the compound was classed as inactive in [6], in test [7], in [8], in [9], in test [10] and in test [11]. The call (in test [12]; in test [13]; in test [14]; in the test with HGF (gene 3082); in test [15]; in [16]) was inactive.

Turning to `Oc1ccc2ccccc2c1N=Nc1ccccc1`, the call (in [1]; in test [2]; in test [5]; in test [11]; in test [13]; with HGF (gene 3082)) was inactive. For the same compound, the outcome in test [18] was inactive. Besides, the AC50 in test [17] was 3.53 µM (active); in test [3] it was 2.19 µM (active); in the test with CYP3A5 (gene 1577), 8.1 µM (active); in test [4], 16.2 µM (active); in test [6], 16.3 µM (active); in test [7] it was 3.38 µM (active). Further, the half-maximal activity concentration (AC50) is 5.52 µM (active) in test [8]; 12.6 µM (active) in test [9]; 24.6 µM (active) in test [10]; 14.8 µM (active) in [14]; 50 µM (active) in test [15]; 5.48 µM (active) in test [16].

For `CC(C)c1ccc(C(=O)N=C(N)N)cc1S(C)(=O)=O`, the half-maximal activity concentration (AC50) in test [1] is 690 nM (active); in [17] it was 0.337 µM (active); in test [3], 0.74 µM (active); in test [5], 8.37 µM (active); in [8] it was 0.336 µM (active); in test [10] it was 0.441 µM (active). The AC50 was 446 nM (active) in test [11], 0.362 µM (active) in test [15] and 0.266 µM (active) in [16]. The outcome (in [2]; in the test with CYP3A5 (gene 1577); in [4]; in [6]; in test [7]; in test [9]) was inactive. The compound was called inactive in test [13] and in [14].

For the compound `Cc1cccc(C)c1O`, the result (in test [1]; in test [17]; in test [2]; in test [3]; with CYP3A5 (gene 1577); in test [4]) was inactive. The compound was classed as inactive in test [5], in test [6], in [7], in [8], in test [9] and in [10]. Also, the outcome in [11], in test [13], in test [14], in test [15] and in [16] was inactive.
